# Results as given in PubChem BioAssay (Tox21).
# “And” between values parts separate entries of the source, which are not always exact repeats. Equal entries are not always repeated. Records with an inconclusive call do not appear. Entries that show only a call come without a potency. The source holds several records for some structures; these can differ, active in one and inactive in another. The source made the active and inactive calls. Unless noted, calls come from the whole dose curve.
# What was measured:
# [1] = Nuclear factor erythroid 2-related factor 2/antioxidant responsive element (Nrf2/ARE) small molecule agonists: qHTS cell viability counter screen in human keratinocytes (AID 1919968; active = well fitted curve in the direction sought with a large enough effect in the repeat runs; an effect the other way counts as inactive or inconclusive; note: nearly all actives have a fitted effect of over 55% in size; note: potency is the fitted concentration of half-maximal effect)
# Summary of the method: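 Measured as CellTiter-Fluor fluorescence, this readout tracks cytotoxicity in the same wells as the ARE-luciferase screen. HaCaT reporter cells (1,500/well) received compounds after a 5 h pre-incubation and were exposed for 23 h.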
# [2] = Nuclear factor erythroid 2-related factor 2/antioxidant responsive element (Nrf2/ARE) small molecule agonists: luciferase reporter gene qHTS assay in human keratinocytes (AID 1919969); note: nearly all actives have a fitted effect of over 35% in size; note: potency is the fitted concentration of half-maximal effect
# [3] = biological target: Gonadotropin-releasing hormone receptor (Homo sapiens) (UniProt P30968); assay: Human gonadotropin-releasing hormone receptor (GnRHR) small molecule agonists, calcium flux assay in GnRHR-HEK293 cells (AID 1920063); note: nearly all actives have a fitted effect of over 35% in size
# Summary of the method: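 Fluorescence kinetics (480 nm excitation, 540 nm emission; 3 min, 1 s steps) report calcium mobilisation in human GnRHR-HEK293 cells in agonist mode. Dye incubation: 1 h, 37 C.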
# [4] = biological target: KiSS-1 receptor (Homo sapiens) (UniProt Q969F8); assay: Human kisspeptin (KISS1R) small molecule agonists, calcium flux assay in KISS1R-HEK293 cells (AID 1920064; active = well fitted curve in the direction sought with a large enough effect in the repeat runs; an effect the other way counts as inactive or inconclusive)
# Summary of the method: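 Measures KISS1R agonism through calcium-sensitive dye fluorescence in stably transfected HEK293 cells, read for 3 min after pin-tool compound delivery; 15-point titrations in triplicate.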
# [5] = G protein-coupled receptor (GPCR) small molecule agonists, calcium flux assay: HEK293 wild type cell line counter screen (AID 1920065)
# Summary of the method: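 Readout: fluorescence at 480 nm excitation/540 nm emission, sampled at 1 s intervals for 3 min. Cells had been cultured 18 h, then dye-loaded 1 h at 37 C before compound or ATP addition.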
# [6] = p53 small molecule agonists, cell-based qHTS assay with human liver microsomes (AID 1963577);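 note: p53 response element beta-lactamase reporter cells with liver microsomes plus NADPH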
# Summary of the method: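 Reporter activation was measured by LiveBLAzer fluorescence intensity in p53RE-bla cells, which had been exposed to compounds for 16 h at 37 C alongside 0.5 mg/mL human liver microsomes and 0.5 mg/mL NADPH (final concentrations).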
# [7] = p53 small molecule agonists, cell-based qHTS assay with rat liver microsomes (AID 1963578)
# Summary of the method: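 Compound in DMSO added to p53RE-bla cells 5 h post-plating; rat microsomes/NADPH 0.5 mg/mL final; 16 h, 37 C; LiveBLAzer 2 h RT.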
# [8] = p53 small molecule agonists, cell-based qHTS assay with rat liver microsomes: qHTS cell viability counter screen (AID 1963580); note: nearly all actives have a fitted effect of over 45% in size; note: potency is the fitted concentration of half-maximal effect
# Summary of the method: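 Intracellular ATP, by CellTiter-Glo luminescence, defines viability. HCT-116 p53RE-bla cells, 4,000 per well, were compound-treated in the presence of rat liver microsomes and NADPH for 16 h at 37 C.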
# [9] = p53 small molecule agonists, cell-based qHTS assay (AID 1963582; active = well fitted activation curve with a large enough effect in the signal ratio in the repeat runs, not every such curve was filed as active; the % refers to the signal ratio)
# Summary of the method: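 Compounds are pin-transferred in DMSO onto p53RE-bla cells and incubated 16 h at 37 C. The B/G FRET beta-lactamase substrate is then applied for 2 h at RT and fluorescence recorded.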
# [10] = biological target: 5-hydroxytryptamine receptor 2A (Homo sapiens) (UniProt P28223); assay: 5-hydroxytryptamine receptor 2A (HTR2A) small molecule agonists, cell-based qHTS assay (AID 1963587); note: nearly all actives have a fitted effect of over 30% in size; note: potency is the fitted concentration of half-maximal effect
# Summary of the method: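 Kinetic calcium-flux fluorescence (2 min, 1 sec intervals) after compound addition in agonist mode. HTR2A-CHO cells were cultured 18 h, then dye-loaded 1 h at 37 C.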
# [11] = biological target: Muscarinic acetylcholine receptor M1 (Homo sapiens) (UniProt P11229); assay: Cholinergic receptor muscarinic 1 (CHRM1) small molecule antagonists, cell-based qHTS assay (AID 1963588); note: nearly all actives have a fitted effect of over 40% in size
# Summary of the method: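 CHRM1-CHO calcium-flux assay, antagonist mode. Cells were seeded 18 h, dye-loaded 1 h at 37 C and given compound for 5 min at RT, then acetylcholine was added at 50nM. FDSS fluorescence was read 3 min; 15 concentrations, three runs.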
# [12] = biological target: Muscarinic acetylcholine receptor M1 (Homo sapiens) (UniProt P11229); assay: Cholinergic receptor muscarinic 1 (CHRM1) small molecule agonists, cell-based qHTS assay (AID 1963589); note: nearly all actives have a fitted effect of over 35% in size
# Summary of the method: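 Each compound was tested at 15 concentrations across three independent runs on dye-loaded CHO cells stably expressing human CHRM1, reading intracellular calcium fluorescence kinetically at 1 sec intervals.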
# [13] = cAMP Responsive Elements (CRE) small molecule agonists, cell-based qHTS assay (AID 1963590)
# Summary of the method: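 Cell line: CRE-bla HEK 293T; medium DMEM/10% dialyzed FBS/0.1 mM NEAA/1 mM pyruvate/25 mM HEPES; 3 h compound exposure; beta-lactamase FRET readout after 2 h substrate loading at RT.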
# [14] = cAMP Responsive Elements (CRE) small molecule antagonists, cell-based qHTS assay (AID 1963591; active = well fitted inhibition curve with a large enough effect in the signal ratio in the repeat runs, not every such curve was filed as active; the % refers to the signal ratio; note: potency is the fitted concentration of half-maximal effect)
# Summary of the method: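 Inhibition of NKH477-driven (0.25 uM final) CRE-beta-lactamase signal in HEK293T cells, 3 h compound exposure at 37 °C, detected by FRET substrate fluorescence.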
# [15] = biological target: Beta-2 adrenergic receptor (Homo sapiens) (UniProt P07550); assay: Adrenergic beta2 receptor (ADRB2) small molecule antagonists, cell-based qHTS assay (AID 1963592); note: series mostly up to about 92 µM; nearly all actives have a fitted effect of over 50% in size
# Summary of the method: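 Cells (CHO, stable ADRB2 overexpression) incubated 18-20hr at 37C; compounds added from DMSO; agonist mix (1nM isoproterenol, 100uM IBMX, 25uM Ro-20-1724) added; 0.5hr RT; d2-cAMP and anti-cAMP-cryptate added; 1hr RT; 665/615 nm read.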
# [16] = biological target: D(2) dopamine receptor (Homo sapiens) (UniProt P14416); assay: Dopamine D2 receptor (DRD2) small molecule agonists, cell-based qHTS assay (AID 1963594); note: nearly all actives have a fitted effect of over 35% in size
# Summary of the method: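 cAMP accumulation in DRD2-HEK293 cells measured by HTRF after 1 h detection; compounds added 10 min before NKH477 (200nM […]) forskolin-analogue stimulation, 30 min at room temperature, with Ro20-1724 present at 0.1 mM final.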
# [17] = biological target: D(2) dopamine receptor (Homo sapiens) (UniProt P14416); assay: Dopamine D2 receptor (DRD2) small molecule antagonists, cell-based qHTS assay (AID 1963595; active = well fitted inhibition curve with a large enough effect in the signal ratio in the repeat runs, with a control signal flat; the % refers to the signal ratio)
# Summary of the method: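 Stable D2 receptor HEK293 line, 24 h after seeding. Compound preincubated 10 min, then quinpirole (12 nM) with forskolin analogue NKH477 (200 nM), 30 min, room temperature. Detection by time-resolved FRET of cAMP.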
# [18] = p53 small molecule agonists, cell-based qHTS assay: qHTS cell viability counter screen (AID 1963581); note: nearly all actives have a fitted effect of over 45% in size; note: potency is the fitted concentration of half-maximal effect
# Summary of the method: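 In the same plates used for the p53 bla reporter, HCT-116 cells given compounds for 16 h at 37 C received CellTiter-Glo; luminescence was recorded 30 min later at room temperature.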
# [19] = biological target: 5-hydroxytryptamine receptor 2A (Homo sapiens) (UniProt P28223); assay: 5-hydroxytryptamine receptor 2A (HTR2A) small molecule antagonists, cell-based qHTS assay (AID 1963586); note: nearly all actives have a fitted effect of over 45% in size
# Summary of the method: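 Antagonist-mode intracellular calcium assay: DOI (4 nM) added after 5 min compound pre-incubation at room temperature to dye-loaded HTR2A-CHO cells. Fluorescence followed for 3 min, sampled every second.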
# [20] = p53 small molecule agonists, cell-based qHTS assay with human liver microsomes: qHTS cell viability counter screen (AID 1963579); note: nearly all actives have a fitted effect of over 45% in size
# Summary of the method: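 HLM-supplemented (0.5 mg/mL final) and NADPH-supplemented (0.5 mg/mL final) p53RE-bla cultures, 4,000 cells per well, were dosed with compounds in DMSO for 16 h at 37 C; luminescent ATP detection (CellTiter-Glo, 30 min, room temperature) quantified surviving cells.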
# Sequence of Beta-2 adrenergic receptor (Homo sapiens) (P07550 whole entry, looked up): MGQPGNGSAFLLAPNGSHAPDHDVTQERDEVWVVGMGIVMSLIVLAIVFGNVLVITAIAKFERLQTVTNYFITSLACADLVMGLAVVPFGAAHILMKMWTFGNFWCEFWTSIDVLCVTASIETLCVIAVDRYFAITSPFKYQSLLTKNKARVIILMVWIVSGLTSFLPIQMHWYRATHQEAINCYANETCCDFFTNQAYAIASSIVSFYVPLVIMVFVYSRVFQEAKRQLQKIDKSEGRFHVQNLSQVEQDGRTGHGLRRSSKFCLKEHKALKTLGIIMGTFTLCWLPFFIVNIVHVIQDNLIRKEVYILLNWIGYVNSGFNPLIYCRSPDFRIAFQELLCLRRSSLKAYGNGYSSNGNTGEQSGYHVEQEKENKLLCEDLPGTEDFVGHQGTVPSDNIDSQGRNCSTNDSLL
# Sequence of D(2) dopamine receptor (Homo sapiens) (P14416 whole entry, looked up): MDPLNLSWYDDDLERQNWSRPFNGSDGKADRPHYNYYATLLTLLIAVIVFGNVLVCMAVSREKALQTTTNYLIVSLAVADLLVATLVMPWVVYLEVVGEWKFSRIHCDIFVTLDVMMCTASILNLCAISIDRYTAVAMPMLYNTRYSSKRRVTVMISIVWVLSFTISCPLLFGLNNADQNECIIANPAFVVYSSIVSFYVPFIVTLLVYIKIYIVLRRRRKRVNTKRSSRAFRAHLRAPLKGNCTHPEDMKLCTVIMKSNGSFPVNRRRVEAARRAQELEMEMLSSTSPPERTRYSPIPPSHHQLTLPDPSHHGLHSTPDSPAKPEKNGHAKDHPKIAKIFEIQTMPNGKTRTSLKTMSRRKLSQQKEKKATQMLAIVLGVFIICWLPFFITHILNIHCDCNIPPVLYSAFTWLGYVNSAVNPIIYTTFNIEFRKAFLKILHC
# Sequence of 5-hydroxytryptamine receptor 2A (Homo sapiens) (P28223 whole entry, looked up): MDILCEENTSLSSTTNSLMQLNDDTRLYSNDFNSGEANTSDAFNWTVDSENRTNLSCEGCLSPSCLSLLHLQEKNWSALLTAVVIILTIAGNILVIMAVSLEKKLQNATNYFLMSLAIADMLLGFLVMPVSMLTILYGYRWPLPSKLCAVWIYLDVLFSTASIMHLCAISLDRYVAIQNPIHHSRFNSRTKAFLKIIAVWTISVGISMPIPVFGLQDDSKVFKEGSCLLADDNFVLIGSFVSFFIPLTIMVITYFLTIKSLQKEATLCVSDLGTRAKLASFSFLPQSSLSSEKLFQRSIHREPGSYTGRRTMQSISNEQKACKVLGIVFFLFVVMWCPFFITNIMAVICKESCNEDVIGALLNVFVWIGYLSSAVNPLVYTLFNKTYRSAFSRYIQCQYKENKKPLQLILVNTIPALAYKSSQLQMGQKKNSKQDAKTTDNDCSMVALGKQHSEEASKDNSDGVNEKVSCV
# Sequence of Muscarinic acetylcholine receptor M1 (Homo sapiens) (P11229 whole entry, looked up): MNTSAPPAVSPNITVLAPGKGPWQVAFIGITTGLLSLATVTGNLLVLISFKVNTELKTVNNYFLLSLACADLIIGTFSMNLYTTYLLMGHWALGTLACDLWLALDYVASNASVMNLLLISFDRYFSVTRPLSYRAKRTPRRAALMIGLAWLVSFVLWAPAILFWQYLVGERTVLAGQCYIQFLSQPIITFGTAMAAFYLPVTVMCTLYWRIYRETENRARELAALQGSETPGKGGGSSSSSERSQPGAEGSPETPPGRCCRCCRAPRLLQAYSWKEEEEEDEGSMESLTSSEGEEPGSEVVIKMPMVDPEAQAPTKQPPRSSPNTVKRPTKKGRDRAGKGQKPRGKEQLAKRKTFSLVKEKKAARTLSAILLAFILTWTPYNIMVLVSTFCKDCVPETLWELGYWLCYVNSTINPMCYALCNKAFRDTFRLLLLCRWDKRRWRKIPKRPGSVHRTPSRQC
# Sequence of KiSS-1 receptor (Homo sapiens) (Q969F8 whole entry, looked up): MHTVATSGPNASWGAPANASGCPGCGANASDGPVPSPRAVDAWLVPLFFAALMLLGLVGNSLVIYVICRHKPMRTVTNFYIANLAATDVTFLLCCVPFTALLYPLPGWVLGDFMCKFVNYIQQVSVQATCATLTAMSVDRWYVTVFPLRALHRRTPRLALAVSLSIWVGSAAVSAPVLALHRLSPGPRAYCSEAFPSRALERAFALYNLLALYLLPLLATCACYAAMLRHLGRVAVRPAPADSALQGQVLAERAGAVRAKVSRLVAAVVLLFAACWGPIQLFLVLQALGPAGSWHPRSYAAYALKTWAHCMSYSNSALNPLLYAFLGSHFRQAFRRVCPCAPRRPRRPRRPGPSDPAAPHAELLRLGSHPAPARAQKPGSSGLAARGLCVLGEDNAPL
# Sequence of Gonadotropin-releasing hormone receptor (Homo sapiens) (P30968 whole entry, looked up): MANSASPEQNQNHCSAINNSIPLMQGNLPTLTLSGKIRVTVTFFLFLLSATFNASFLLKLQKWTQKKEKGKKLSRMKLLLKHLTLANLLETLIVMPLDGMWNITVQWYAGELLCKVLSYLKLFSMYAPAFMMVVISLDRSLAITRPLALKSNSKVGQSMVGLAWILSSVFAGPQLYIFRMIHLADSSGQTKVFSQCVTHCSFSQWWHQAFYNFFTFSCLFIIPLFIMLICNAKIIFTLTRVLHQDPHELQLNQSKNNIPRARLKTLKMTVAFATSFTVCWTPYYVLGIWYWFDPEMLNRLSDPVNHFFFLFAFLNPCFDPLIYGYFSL
Structure (SMILES),Potency [1],Potency [2],Potency [3],Potency [4],Potency [5],Potency [6],Potency [7],Potency [8],Potency [9],Potency [10],Potency [11],Potency [12],Potency [13],Potency [14],Potency [15],Potency [16],Potency [17],Potency [18],Potency [19],Potency [20]
O=C(O)C1C2CCC(O2)C1C(=O)O (centres undefined),inactive,inactive,inactive,inactive,inactive,inactive,inactive,inactive,inactive,inactive,inactive,inactive,inactive,27.6 µM (active) and 49.9 µM (active),inactive,inactive,inactive,,,
O=[N+]([O-])c1c(Cl)c(Cl)c(Cl)c(Cl)c1Cl,inactive,27.2 µM (active) and 54.5 µM (active),inactive,inactive,inactive,inactive,inactive,inactive,,inactive,inactive,inactive,,inactive,inactive,inactive,inactive,inactive,inactive,
CCC[CH2][Sn]([Cl])([Cl])[CH2]CCC,1.23 µM (active) and 2.17 µM (active),492 nM (active) and 969 nM (active),inactive,inactive,inactive,inactive,inactive,18.5 µM (active) and 45.8 µM (active),,inactive,inactive,inactive,,,inactive,,inactive,3.28 µM (active) and 4.08 µM (active),inactive,
ClC1=C(Cl)C2(Cl)C3C(Cl)C=CC3C1(Cl)C2(Cl)Cl (centres undefined),27.4 µM (active) and 61.1 µM (active),inactive,inactive,inactive,inactive,inactive,inactive,inactive,inactive,inactive,inactive,inactive,inactive,inactive,inactive,,inactive,inactive,inactive,
Oc1ccccc1Cl,inactive,inactive,inactive,inactive,inactive,inactive,,inactive,inactive,inactive,inactive,inactive,inactive,inactive,inactive,inactive,inactive,inactive,inactive,inactive
COC(=O)C(Br)CBr (centres undefined),inactive,inactive,inactive,inactive,inactive,inactive,,inactive,inactive,inactive,inactive,inactive,inactive,inactive,inactive,,inactive,inactive,inactive,inactive
CCOC(=O)CC(SP(=S)(OC)OC)C(=O)OCC (centres undefined),inactive,24.3 µM (active),inactive,inactive,inactive,inactive,,inactive,,inactive,inactive,inactive,inactive,,inactive,inactive,inactive,inactive,inactive,inactive
CC1(C)CC(=O)CC(C)(C)N1[O],inactive,inactive,inactive,inactive,inactive,inactive,,inactive,,inactive,inactive,inactive,inactive,inactive,inactive,inactive,inactive,inactive,inactive,inactive
C1=Cc2cccc3cccc1c23,inactive,23.9 µM (active) and inactive,inactive,inactive,inactive,inactive,,inactive,inactive,inactive,,inactive,,inactive,inactive,inactive,,inactive,inactive,inactive
C=CCOC(N)=O,inactive,inactive,inactive,inactive,inactive,inactive,,inactive,inactive,inactive,inactive,inactive,,inactive,inactive,,inactive,inactive,,inactive
O=S(=O)(c1ccc(O)cc1)c1ccc(O)cc1,inactive,inactive,inactive,inactive,inactive,inactive,,inactive,inactive,inactive,inactive,inactive,inactive,inactive,inactive,,,inactive,,inactive
CN(C)C(=S)SSC(=S)N(C)C,95.5 nM (active) and 137 nM (active) and 119 nM (active),inactive and 96.9 nM (active),inactive,inactive,inactive,inactive,,,inactive,inactive and 27.5 µM (active),inactive,inactive,,,,inactive,inactive,inactive,,inactive
COP(=S)(OC)Oc1ccc(SC)c(C)c1,inactive,inactive and 24.3 µM (active),inactive,inactive,inactive,inactive,,inactive,inactive,inactive,inactive,inactive,inactive,inactive,inactive,inactive,inactive,inactive,inactive,inactive
O=S(=O)(O)C(F)(F)C(F)(F)C(F)(F)C(F)(F)C(F)(F)C(F)(F)F,inactive,inactive,inactive,inactive,inactive,inactive,,inactive,inactive,inactive,inactive,inactive,inactive,inactive,inactive,inactive,inactive,inactive,inactive,
CCOP(=S)(OCC)Oc1cc(C)nc(C(C)C)n1,inactive,inactive,inactive,inactive,inactive,inactive,,inactive,inactive,inactive,inactive,inactive,inactive,inactive,inactive,inactive,inactive,inactive,,inactive
CCCCSP(=O)(SCCCC)SCCCC,inactive,inactive,inactive,inactive,inactive,inactive,,inactive,inactive,inactive,inactive,inactive,inactive,inactive,inactive,inactive,inactive,,inactive,inactive
